Sampled rows, rich in hits. Any-hit rate of the full collection: about 1.9%.
S1P4 antagonist: S1P4 receptor antagonists, primary screen, cell-based. inhibition, % at 4.98 µM. AID 1510, 2009. 220,000 tested, 0.26% active. S1P4-expressing cells, antagonist mode, reporter read-out. Sphingosine 1-phosphate receptor 4 (Homo sapiens), O95977; in the data active = inhibition above about 29%;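 note: 0% = wells stimulated with agonist and 100% = vehicle wells without agonist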
EP2 mod: EP2 receptor modulators, cAMP readout, primary screen, cell-based, HTRF cAMP, PGE2 stimulation; Prostaglandin E2 receptor EP2 subtype (Homo sapiens), P43116; EP2-expressing cells, cAMP HTRF FRET, PGE2 co-stimulation; induction, % at 25 µM; 260,000 tested, 0.83% active; AID 940, 2007;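 active = compounds whose cAMP rise, as percent of the full-agonist control response, exceeds 60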;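 note: rat C6 glioma line stably carrying human EP2 under a CMV promoter; the protocol text gives 20 µM as final concentration; 100% = response of wells given 1 µM PGE2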
Target sequence (P43116 whole entry, looked up): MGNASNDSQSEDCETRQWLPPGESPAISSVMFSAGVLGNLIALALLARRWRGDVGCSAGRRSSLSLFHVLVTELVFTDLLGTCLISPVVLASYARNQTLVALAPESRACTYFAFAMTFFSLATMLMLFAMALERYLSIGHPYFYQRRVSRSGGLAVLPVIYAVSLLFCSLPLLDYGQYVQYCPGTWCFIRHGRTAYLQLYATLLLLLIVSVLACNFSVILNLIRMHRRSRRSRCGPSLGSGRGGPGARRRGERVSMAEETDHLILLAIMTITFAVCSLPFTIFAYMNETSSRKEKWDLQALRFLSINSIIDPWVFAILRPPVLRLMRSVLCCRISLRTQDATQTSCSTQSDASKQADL
S1P4 ag: S1P4 receptor agonists, primary screen, cell-based. Sphingosine 1-phosphate receptor 4 (Homo sapiens), O95977. S1P4-expressing cell line, agonist reporter assay. activation, % at 4.98 µM. 220,000 tested, 0.35% active. AID 1509, 2009; in the data active = activation above about 11%;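 note: 0% = DMSO vehicle and 100% = reference agonist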
S1P3 antag: S1P3 receptor antagonists, primary screen, cell-based. 170,000 tested, 0.27% active. inhibition, % at 4.98 µM. CHO S1P3 NFAT-BLA reporter, FRET fluorescence, antagonist mode;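 active = inhibition above the plate cutoff, the mean inhibition of test wells on that plate plus 3 SD, cut at about 28% in these data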;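 note: cells challenged with S1P at its EC80 of 0.8 µM; blue over green emission ratio from cleaved BLA substrate after 4 h stimulation; 0% = S1P-stimulated wells and 100% = unstimulated DMSO-only wells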
Pf gametocyte: late stage P. falciparum gametocyte viability inhibitors, primary screen, ATP luminescence, HTS | 150,000 tested, 0.065% active | inhibition, % at 10.9 µM | P. falciparum stage V gametocytes, 24 h;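 active = inhibition above the mean plus 3 SD of compounds within the control limits, set per campaign, cut at about 38% in these data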;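 note: 0% = DMSO wells and 100% = medium only without gametocytes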
EP2 antag: human EP2 receptor antagonists, primary screen, TR-FRET cAMP, C6 glioma cells; inhibition, % at 25 µM; C6 glioma cells expressing human EP2; cells stimulated with saturating PGE2; Prostaglandin E2 receptor EP2 subtype (Homo sapiens), P43116; 260,000 tested, 0.52% active;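 active = percent inhibition above 40 after rounding to a whole number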;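 note: rat C6 glioma host cells with rolipram phosphodiesterase inhibitor present; the protocol text gives 20 µM as final concentration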
S1P4 antag conf: S1P4 receptor antagonists, human, confirmation, cell-based. AID 1524, 2009. inhibition, % at 4.98 µM. shares compounds with S1P4 antagonist. 520 tested, 71% active. S1P4-expressing cell line, antagonist mode, reporter read-out; in the data active = inhibition above about 30%
S1P1 antag: S1P1 receptor antagonists, human, counter-screen for S1P4 antagonist project, cell-based | shares compounds with S1P4 antagonist | cell-based S1P1 antagonist counterscreen, inhibition | inhibition, % at 4.98 µM | 520 tested, 37% active; in the data active = inhibition above about 40%;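 note: receptor stimulated with S1P near its EC80; 0% = agonist stimulated wells and 100% = vehicle only wells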
* = called active by the depositor; x = no result given.

SMILES	S1P4 antagonist	EP2 mod	S1P4 ag	S1P3 antag	Pf gametocyte	EP2 antag	S1P4 antag conf	S1P1 antag
CCC(=O)Nc1ccc(C(=O)Cn2ncc(Cl)c(Cl)c2=O)cc1	75*	-5	-2	6	7	13	106*	48*
O=C(Nc1ccccc1F)N1CCCC1c1nc(-c2cccnc2)n[nH]1 (stereo not drawn)	x	-17	x	x	x	x	x	x
O=C1/C(=C/c2ccc(N3CCOCC3)o2)SC(=Nc2ccccc2)N1CCc1c[nH]c2ccccc12	46*	25	0	x	x	12	64*	46*
Cc1ccc(-n2ncc(Br)c(Br)c2=O)cc1	103*	15	2	1	x	26	117*	37
CCC(Sc1nncn1C)C(=O)Nc1nnc(-c2ccccc2Cl)s1 (stereo not drawn)	33*	2	-1	-20	x	11	28	5
O=C(Nc1ccc(Cl)cc1)/C(=C/c1cccc(O)c1)c1nc2ccccc2s1	38*	3	0	-10	-3	18	99*	62*
CCC(c1nnnn1CCc1ccccc1)N(Cc1cc2cc(C)c(C)cc2[nH]c1=O)C1CCCCC1 (stereo not drawn)	x	6	x	x	x	9	x	x
COc1ccc(-c2nn3c(C4CCCCC4)nnc3s2)cc1OC	2	61*	0	x	9	7	x	x
COc1ccc(CC(=O)NC2CCN(CC(=O)Nc3ccc(Br)cc3)CC2)cc1OC	x	-19	x	x	x	9	x	x
Cc1cc(C(=O)Cn2ncc(Cl)c(Cl)c2=O)c(C)n1CC(F)(F)F	90*	17	-1	0	-28	7	105*	65*
CCn1c(N2CCC(C(=O)NCCCN3CCCC3=O)CC2)nc2ccccc21	x	-22	x	x	x	x	x	x
O=C(NCc1cccnc1)/C(=C/c1ccc(-c2ccc(Cl)cc2)o1)S(=O)(=O)c1ccccc1	49*	15	-1	x	x	8	101*	43*
O=C(CSc1ncnc2c1oc1ccccc12)N1CCN(c2ccccc2)CC1	-29	x	0	9	-2	7	x	x
CCCCC(=O)O[C@H]1CCC2C3CCc4cc(O)ccc4C3CC[C@@]21C (stereo partly drawn)	x	19	x	x	x	8	x	x
Cc1cc(NC(=O)Cn2nnc(-c3ccc(NC(=O)c4cccs4)cc3)n2)no1	x	-9	x	x	x	10	x	x
Cc1cccc(N=C2NC(=O)/C(=C/c3cccn3C)S2)c1C	36*	-31	1	23	-19	7	16	14
O=C(Nc1cccc(-c2nc3ccccc3s2)c1)c1cc(-n2cnnc2)ccc1Cl	31*	-14	1	x	x	21	16	4
COC(=O)COc1ccc(S(=O)(=O)N2CCN(c3ccccc3F)CC2)cc1	29*	-39	2	-2	-6	8	21	5
CCc1nnc(N/N=C/c2ccccc2F)n1N	93*	16	0	-9	7	9	-15	-10
Cc1ccc(CN(CCCn2ccnc2)CC2=Cc3ccccc3OC2)s1	x	-5	x	x	x	4	x	x
N#Cc1cn(CCOc2ccccc2F)c2ccccc12	37*	3	0	2	0	8	9	27
O=S(=O)(Nc1cccc2ncccc12)c1cccs1	54*	2	-1	4	x	1	106*	91*
CCC(C)C(=O)N1CCc2cc(-c3csc(N)n3)ccc21 (stereo not drawn)	41*	-58	-1	-2	-10	15	5	52*
CCN(CC)S(=O)(=O)c1cc(NC(=O)Cn2ncc(Cl)c(Cl)c2=O)ccc1C	60*	-39	-1	-13	2	17	72*	46*
CN(C)C(=O)c1ccc(-c2cc3onc(-c4ccccc4)c3c(=O)n2C)cc1	x	x	x	x	-21	x	x	x
SMILES	S1P4 antagonist	EP2 mod	S1P4 ag	S1P3 antag	Pf gametocyte	EP2 antag	S1P4 antag conf	S1P1 antag
O=S(=O)(C/C(=C/CO)S(=O)(=O)c1ccccc1)c1ccccc1	40*	-25	-1	14	-3	4	87*	20
Cc1cc(C)nc(S/C=C/C(=O)c2ccccc2F)n1	43*	-61	-1	-2	2	5	78*	-1
COc1ccc(NC(=O)Cn2ncc(Cl)c(Cl)c2=O)cc1S(=O)(=O)N1CCOCC1	33*	0	3	-8	x	8	27	12
Cc1ccc(/C=C/C(=O)c2nc3ccccc3[nH]2)cc1	29*	-6	2	x	-2	10	81*	-6
CCOc1cccc2sc(NC(=O)CC)nc12	-14	28	-1	x	-5	19	x	x
Oc1ccccc1C1CC(c2cccs2)=NC(c2cccc(Br)c2)N1 (stereo not drawn)	30*	33	2	-1	-3	6	43*	20
O=C(Nc1nc2ccccc2c(=O)s1)c1ccco1	30*	2	0	3	-6	6	27	-17
CC(=O)Nc1ccc(OC(=O)c2ccc(Br)c([N+](=O)[O-])c2)cc1	48*	-33	-2	-16	-7	3	68*	35
Cc1cc2nc(/N=C(\N)NC(=O)C(C)C)nc(C)c2cc1C	-15	-30	1	-4	-4	11	x	x
COC(=O)c1cc2ccsc2n1CC(=O)N(C)c1ccccc1	-10	-7	2	2	x	19	x	x
CCCC(=O)N1CCN(c2ccc(NC(=O)c3ccc([N+](=O)[O-])o3)cc2)CC1	78*	-69	-2	-9	0	26	101*	84*
CC1CN(C(=O)c2ccccc2Nc2ccc(SC(F)F)cc2)CC(C)O1 (stereo not drawn)	-14	8	1	11	x	8	x	x
CC(=O)c1cc(C(=O)NC(c2ccncc2)c2ccccc2C)cs1 (stereo not drawn)	x	-24	x	x	x	1	x	x
Cc1ccc(-c2cc(N)c(=O)n(CC(=O)NC(c3ccccc3)c3ccccc3)n2)o1	x	-30	x	x	x	9	x	x
O=C(CSCCO)Nc1cccc(C(F)(F)F)c1	36*	19	1	1	-6	8	4	3
COc1cccc(NC(=O)CN(c2cccc(OC)c2)S(C)(=O)=O)c1	9	-26	0	-6	-1	4	x	x
O=C(Nc1ccc2c(c1)OCCO2)c1ncoc1-c1cccs1	x	-9	x	x	x	x	x	x
COCCNC(=O)CN1CCC(O)(c2ccccn2)CC1	x	-12	x	x	x	x	x	x
COc1cccc(C2(NC(=O)CN3Cc4ccccc4C3=O)CCCC2)c1	x	-60	x	x	x	1	x	x

From PubChem BioAssay
